# Screening data from PubChem BioAssay.
# APE1 inh – qHTS Assay for Inhibitors of the Human Apurinic/apyrimidinic Endonuclease 1 (APE1); 350,000 tested, 0.35% active; Potency, µM (top dose mostly 65.8 µM), without a hit: at the top dose activity change, negative = inhibition, most hits filed as inhibitors; recombinant APE1, TAMRA/BHQ-2 abasic DNA cleavage fluorescence; AID 2517, 2012; DNA repair nuclease/redox regulator APEX1 (Homo sapiens), P27695;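 note: plate controls were vehicle for no effect and reference inhibitor for full effect; nearly all actives have a fitted effect of over 55% in size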
#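 Enzyme (0.75 nM final) and test compound are incubated 15 min at room temperature before adding 50 nM quenched THF abasic-site duplex. Cleavage dequenches TAMRA, followed at 525/598 nm over three reads one minute apart.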
# KDM4E inh – qHTS Assay for Inhibitors of Human Jumonji Domain Containing 2E (JMJD2E) | Potency, µM (top dose mostly 57.1 µM), for inactives: at the highest dose activity change, negative = inhibition, most hits filed as inhibitors | JMJD2E catalytic domain, FDH-coupled NADH fluorescence (FDH is formaldehyde dehydrogenase) | AID 2147, 2009 | 230,000 tested, 1.6% active | Lysine-specific demethylase 4E (Homo sapiens), B2RXH2; active = well fitted inhibition curve with a large enough effect, not every such curve was filed as active; inconclusive = small, poorly fitted or top-dose-only effect, or another doubt; inactive = no such curve, though single readings can be large or run the other way;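 note: 0% = wells with enzyme and -100% = buffer wells without enzyme; nearly all actives have a fitted effect of over 50% in size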
# BLM helicase inh – qHTS Assay for Inhibitors of Bloom's syndrome helicase (BLM) | AID 2528, 2010 | Potency, µM (series often up to 56.1 µM), without a hit: at the highest dose activity change, negative = inhibition, actives largely listed as inhibitors | 350,000 tested, 0.2% active | RecQ-like DNA helicase BLM (Homo sapiens), P54132 | recombinant BLM DNA unwinding, fluorescence dequenching;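 note: plate controls were vehicle for no effect and no enzyme for full effect; nearly all actives have a fitted effect of over 35% in size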
# RECQ1 inh-1 – qHTS Assay for Inhibitors of RecQ-Like Dna Helicase 1 (RECQ1). ATP-dependent DNA helicase Q1 (Homo sapiens), P46063. RECQ1 DNA unwinding, red fluorescence kinetic read. Potency, µM (doses to about 57.3 µM), for the others: at the highest dose activity, negative = inhibition, hits mostly inhibitors. 240,000 tested, 0.54% active;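 note: plate controls were vehicle for no effect and no enzyme for full effect; nearly all actives have a fitted effect of over 30% in size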
#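 RECQ1T1 50 nM; forked duplex (20 bp + 30-nt ss tails) 200 nM, ATP 2 mM final; pH 8.0, 2 mM MgCl2, 2.5 ug/ml poly(dI-dC); 15 min compound preincubation; discontinuous kinetic read over 2 h at RT.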
# L3MBTL1 block – qHTS Assay for the Inhibitors of L3MBTL1. Lethal(3)malignant brain tumor-like protein 1 (Homo sapiens), Q9Y468. AlphaScreen L3MBTL1–H3K9me1 peptide binding. Potency, µM (top dose mostly 57.1 µM), for inactives: at the top dose activity, negative = inhibition, actives largely listed as inhibitors. 230,000 tested, 0.66% active. AID 485360, 2010; note: nearly all actives have a fitted effect of over 60% in size
# Target sequence (Q9Y468 whole entry, looked up): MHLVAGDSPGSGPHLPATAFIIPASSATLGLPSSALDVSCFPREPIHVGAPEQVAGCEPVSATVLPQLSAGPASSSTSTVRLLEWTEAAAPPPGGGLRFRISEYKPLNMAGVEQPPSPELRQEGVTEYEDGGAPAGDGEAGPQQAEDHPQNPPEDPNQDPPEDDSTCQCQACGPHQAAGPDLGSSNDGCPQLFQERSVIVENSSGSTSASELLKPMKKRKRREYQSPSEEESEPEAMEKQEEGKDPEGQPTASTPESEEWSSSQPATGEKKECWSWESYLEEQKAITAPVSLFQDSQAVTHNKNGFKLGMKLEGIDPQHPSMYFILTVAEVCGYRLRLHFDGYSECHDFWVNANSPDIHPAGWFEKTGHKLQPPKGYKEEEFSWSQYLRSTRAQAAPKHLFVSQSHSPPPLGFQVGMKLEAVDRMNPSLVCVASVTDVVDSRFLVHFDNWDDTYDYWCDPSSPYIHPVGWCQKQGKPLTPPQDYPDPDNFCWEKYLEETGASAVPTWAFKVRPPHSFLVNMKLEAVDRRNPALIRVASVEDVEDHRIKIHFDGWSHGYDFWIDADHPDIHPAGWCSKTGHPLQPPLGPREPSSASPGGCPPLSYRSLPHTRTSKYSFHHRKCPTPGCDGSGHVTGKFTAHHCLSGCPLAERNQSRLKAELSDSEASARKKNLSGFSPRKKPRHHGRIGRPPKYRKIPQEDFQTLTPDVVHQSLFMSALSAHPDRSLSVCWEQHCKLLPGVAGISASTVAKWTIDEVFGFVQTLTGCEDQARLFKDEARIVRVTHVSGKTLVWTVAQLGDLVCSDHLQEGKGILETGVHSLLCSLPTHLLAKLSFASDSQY
#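 First, the protein-peptide complex forms for 30 min at room temperature (L3MBTL1 50 nM, biotinylated H3K9me1 peptide 75 nM). Next, compounds are pin-transferred and incubated 30 min. Finally, AlphaScreen beads are added and read after 30 min.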
# RGS12 GoLoco inh – qHTS Assay for Inhibitors of RGS12 GoLoco Motif Activity (Red Fluorophore); Gai1:RGS12 GoLoco peptide FP, rhodamine, 10 min; Potency, µM (series often up to 61.6 µM), for inactives: at the highest dose activity, negative = inhibition, usual class: inhibitors; 230,000 tested, 0.44% active; AID 880, 2007; active = well fitted inhibition curve with a large enough effect, not every such curve was filed as active; inactive = no such curve, though single readings can be large or run the other way; note: nearly all actives have a fitted effect of over 30% in size
# RECQ1 conf – Confirmation qHTS Assay for Inhibitors of RecQ-Like Dna Helicase 1 (RECQ1); shares compounds with RECQ1 inh-1; Potency, µM (top dose mostly 229 µM), without a hit: at the highest dose activity change, negative = inhibition, actives largely listed as inhibitors; AID 2708, 2010; 610 tested, 28% active; RECQ1 helicase DNA unwinding, fluorescence; note: nearly all actives have a fitted effect of over 45% in size
# ADP FP counter – Counterscreen for RECQ1 Inhibitors: ADP Fluorescence Polarization Displacement Assay. shares compounds with RECQ1 inh-1. ADP fluorescence polarization displacement counterscreen. Potency, µM (top dose mostly 228 µM), for inactives: at the highest dose activity change, negative = inhibition, usual class: inhibitors. 530 tested, 27% active; note: nearly all actives have a fitted effect of over 45% in size
# RECQ1 inh-2 – Confirmation qHTS Assay for Inhibitors of RecQ-Like Dna Helicase 1 (RECQ1) - Round 2 Cherry Picks | shares compounds with RECQ1 inh-1 | recombinant RECQ1 DNA unwinding, red fluorescence | Potency, µM (series often up to 119 µM), without a hit: top-dose activity, negative = inhibition, actives largely listed as inhibitors | 1,100 tested, 15% active | AID 504841, 2011; note: nearly all actives have a fitted effect of over 50% in size
# * = called active by the depositor; i = inactive; ? = inconclusive; nt = no result shown; [ ] = dose if it differs, or a comment. This is one part of a sample in which hits are shown more often than they occur. Unless noted, calls come from the whole dose curve; as a rule, active = well fitted curve in the direction sought with a large enough effect; inconclusive = small, poorly fitted or top-dose-only effect, or another doubt; inactive = no such curve, though single readings can be large; an effect the other way counts as inactive or inconclusive. Unless noted, % is set by controls: 0 for no effect and ±100 for the full control effect; potency is the fitted concentration of half-maximal effect.
SMILES,APE1 inh,KDM4E inh,BLM helicase inh,RECQ1 inh-1,L3MBTL1 block,RGS12 GoLoco inh,RECQ1 conf,ADP FP counter,RECQ1 inh-2
CC(C)(C)n1ncc2c(=O)n(Cc3ccc(F)cc3F)cnc21,-1.8%,nt,nt,nt,nt,nt,nt,nt,nt
Cc1ccc(OCC(O)CNS(=O)(=O)c2ccccc2C(=O)O)cc1 (stereo not drawn),5.2%,8.5%,-11.9%,8.0%,7.6%,9.4%,-1.1%,3.5%,nt
COC(=O)CCC(=O)OC1(C)C(=O)C=C2C=C(C3CC3)N(C(CO)CO)C=C2C1=O (stereo not drawn),-5.2%[12.4 µM],?,-5.5%[12.4 µM],-14.4%[11.5 µM],nt,1.2%[14.2 µM],nt,nt,nt
Cc1cnc(CNc2ncnc3ccc(-c4ccc5c(c4)OCO5)cc23)cn1,3.8%,nt,-10.8%,20µM*,nt,16.8%,nt,nt,?
CN(C)c1ccc(C=NC(CO)C(O)c2ccc([N+](=O)[O-])cc2)cc1 (stereo not drawn),6.8%,57.6%,-1.3%,-8.6%,nt,0.9%,nt,nt,nt
O=C(c1ccc(F)cc1)N1CCOCC1,0.7%,-4.6%,-1.3%,-1.9%,-0.8%,11.2%,nt,nt,nt
COc1ccc([C@]23Cc4cc(OC)c(OC)cc4C(O2)c2c(cc(C)n(Cc4ccccc4)c2=O)O3)cc1,-13.8%[12.4 µM],nt,-15.0%[12.4 µM],nt,nt,nt,nt,nt,nt
CCCCN(c1ccccc1)S(=O)(=O)c1ccc2c(c1)CCN2C(=O)CCC(=O)O,-9.4%,0.5%,-4.0%,-10.4%,7.8%,3.9%,0.1%,?,nt
COc1ccc(CNc2cc(-c3ccccc3C)ncn2)c(OC)c1,-7.1%,nt,-2.3%,i,nt,6.6%,nt,nt,nt
O=C1C=CC2=C3c4cc(O)c(O)cc4C[C@@]3(O)COC2=C1,12.6µM*,15.8µM*,-16.7%,20µM*,nt,0.355µM*,nt,nt,25.1µM*
CCOc1ccc(C(=O)Nc2cccc(-c3cc4ccccc4oc3=O)c2)cc1[N+](=O)[O-],-10.7%,?,-10.1%,25.1µM*,6.5%,-4.5%,nt,nt,?
COc1ccc(C(=O)Nc2ccc(-c3nc4ccccc4s3)c(Cl)c2)cc1Cl,nt,nt,-5.2%,nt,nt,nt,nt,nt,nt
COc1ccc(N(CC(=O)N2c3ccccc3CC2C)S(=O)(=O)c2c(C)noc2C)cc1 (stereo not drawn),7.9%,-3.8%,-15.1%,?,-8.6%,6.5%,nt,nt,-17.8%
CSc1nc(C)cc(C)c1C#N,-3.8%,-4.8%,-0.3%,-2.8%,-0.1%,9.6%,nt,nt,nt
COc1ccccc1NC(=O)C1CCC(CNS(=O)(=O)c2ccc3c(c2)CC(C)N3C(C)=O)CC1 (stereo not drawn),nt,nt,-1.1%,nt,nt,nt,nt,nt,nt
COc1ccccc1NC(=O)CCCCCN1C(=O)c2cccc([N+](=O)[O-])c2C1=O,-0.4%,nt,-10.8%,nt,0.2%,nt,nt,nt,nt
COc1cc2c(-c3ccccc3C)nc3c(c(C)nn3-c3ccccc3)c2cc1OC,nt,nt,-10.9%,nt,nt,nt,nt,nt,nt
COc1ccc(C2=Nn3c(nnc3-c3ccccc3Cl)SC2)cc1OC,-9.5%,nt,nt,nt,nt,nt,nt,nt,nt
O=C(/C=C/c1ccco1)N1CCCC(c2ccccc2)C1 (stereo not drawn),-14.8%,-25.8%,-18.2%,?,-12.0%,21.6%,nt,nt,?
O=C(Cn1ncc(Cl)c(Cl)c1=O)N1CCN(Cc2ccccc2)CC1,8.5%,-4.1%,-18.3%,31.6µM*,-27.1%,14.4%,nt,nt,-14.2%
O=C(N=C1SCC(=O)N1c1ccccc1Cl)c1ccco1,-4.7%,-1.4%,-3.2%,17.8µM*,-18.0%,141.2%,14.4%[114 µM],132.1%[91.9 µM],?
CCCCC[C@H](O)/C=C/[C@H]1[C@H](O)CC(O)[C@@H]1C/C=C\CCCC(=O)O (stereo partly drawn),-2.1%,nt,nt,13.7%,nt,2.7%,nt,nt,nt
O=C(CNC(=O)c1ccccc1Br)N/N=C/c1cc(Br)ccc1O,-2.5%,?,-15.0%,-0.3%,nt,13.4%,nt,nt,nt
CC(=O)Nc1ccc(S(=O)(=O)NCc2ccc3c(c2)cc(C)n3C)cc1,-7.8%,-11.3%,-23.8%,31.6µM*,nt,-20.7%,nt,nt,50.1µM*
COc1ccc(OC2C(O)COC2/C=C/c2ccccc2)cc1 (stereo not drawn),15.8%[12.4 µM],nt,-2.7%[12.4 µM],-0.7%[11.5 µM],nt,nt,nt,nt,nt
SMILES,APE1 inh,KDM4E inh,BLM helicase inh,RECQ1 inh-1,L3MBTL1 block,RGS12 GoLoco inh,RECQ1 conf,ADP FP counter,RECQ1 inh-2
CC1CCCN(S(=O)(=O)c2ccc3c(c2)CCN3C(=O)CCC(=O)O)C1 (stereo not drawn),nt,nt,-0.2%,nt,nt,nt,nt,nt,nt
COc1ccc2cc(C)c3nnc(SCC(=O)Nc4cc(OC)c(OC)cc4C(=O)O)n3c2c1,1.1%,-19.9%,-1.4%,-2.5%,-0.1%,5.2%,21.2%,-7.7%,nt
Cc1cc(=O)[nH]c2ccc(Cl)cc12,1.4%,-2.9%,-3.2%,i,nt,-1.5%,nt,nt,nt
COc1cc([N+](=O)[O-])cc(/C=N/NC(=O)C(O)(c2ccccc2)c2ccccc2)c1O,-5.1%,nt,-6.1%,nt,-6.5%,nt,nt,nt,nt
CCOP(=O)(OCC)/C(=N/OC(=O)c1ccccc1C)C(N)=O,0.6%,11.5%,-0.6%,-0.4%,11.6%,6.3%,nt,nt,nt
Cc1ccc(NC(=O)c2c3c(nc4ccccc24)CCC3)cc1S(=O)(=O)N(C)C,?,-11.4%,-12.0%,?,nt,17.1%,nt,nt,?
Nc1nc(Nc2ccccc2)nc(NCc2ccco2)c1[N+](=O)[O-],0.0%,-1.4%,?,?,-10.6%,-11.5%,nt,nt,79.4µM*
C=CCC1(CC=C)CCCN1Cc1nc(COc2ccccc2)no1,-6.0%,-2.9%,-7.2%,39.8µM*,15.7%,31.5%,nt,nt,-9.7%
